DAX1 inh-1 – inhibitors of DAX1 repression of SF-1 activated StAR promoter | HEK293T StAR-luciferase reporter, SF-1/DAX-1 repression relief | inhibition, % at 6.8 µM | 370,000 tested, 1.1% active;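 active = inhibition above the mean over all tested compounds plus 3 SD, cut at about 3.6% in these data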;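 note: 0% = DAX-1 cells with DMSO and 100% = cells lacking DAX-1 with DMSO; higher inhibition means more luminescence from relief of DAX-1 repression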
hcDAF-12 act – activates DAF-12 receptor from parasite H. contortus; HEK293 hcDAF-12 lit1-tk-luc reporter, luminescence; 0% DMSO, 100% Δ7-dafachronic acid; activation, % at 6.8 µM; 370,000 tested, 1.4% active;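 active = activation above the mean of all tested compounds plus 3 SD, cut at about 5.5% in these data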;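 note: 100% = response to 3 µM Δ7-dafachronic acid high control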
ssDAF12 agonist – activators of S. stercoralis DAF-12 nuclear receptor; 370,000 tested, 1% active; activation, % at 6.8 µM; HEK293 ssDAF-12/GRIP1 lit1-tk-luc reporter, luminescence; % of 3 µM dafachronic acid response;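 active = activation above the mean over all tested compounds plus 3 SD, cut at about 0.9% in these data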;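 note: 0% = DMSO-only wells and 100% = 3 µM delta7-dafachronic acid wells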
DAX1 inh-2 – inhibitors of human orphan nuclear receptor DAX1 (NR0B1). inhibition, % at 6.75 µM. P51843. HEK293 Gal4-DAX1 luciferase reporter, luminescence. 340,000 tested, 0.99% active;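 active = inhibition above the mean over all tested compounds plus 3 SD, cut at about 4.2% in these data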;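 note: 0% = DAX1-transfected cells with DMSO and 100% = empty-vector control cells with DMSO; inhibition shows as a rise in luminescence from relieved DAX1 repression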
GAA850 FXN act – activators of GAA850 frataxin (FXN) promoter; HEK293 lucGAA850 FXN promoter luciferase reporter, 24 h; percent of 10 µM SAHA response; activation, % at 6 µM; 360,000 tested, 0.56% active;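 active = activation above the average of all compounds screened plus 3 SD, cutoff fixed separately per campaign, cut at about 7.5% in these data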;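 note: 0% = DMSO wells and 100% = 10 µM SAHA wells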
hgDAF-12 ag – agonists of H. glycines DAF-12 nuclear receptor; HEK293 GAL4-hgDAF12 UAS-luciferase reporter, agonist luminescence; normalized to butyrate control; activation, % at 6.8 µM; 370,000 tested, 1.8% active;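 active = activation above a cutoff set at the mean of all screened compounds plus 3 SD, cut at about 10% in these data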;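 note: 0% = DMSO wells and 100% = sodium butyrate wells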
DAX1 inh confirm – NR0B1 (human) inhibition, confirmation; 2,400 tested, 87% active; inhibition, % at 6.8 µM; HEK293T StAR-promoter luciferase reporter, SF-1/DAX-1 repression; shares compounds with DAX1 inh-1; AID 652134;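 active = inhibition above the average of every tested compound plus 3 SD, cut at about 3.8% in these data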;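 note: 0% = DAX-1 cells with DMSO and 100% = no DAX-1 control cells with DMSO; active compounds raise luminescence by relieving repression of the StAR reporter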
Target sequence (P51843 whole entry, looked up): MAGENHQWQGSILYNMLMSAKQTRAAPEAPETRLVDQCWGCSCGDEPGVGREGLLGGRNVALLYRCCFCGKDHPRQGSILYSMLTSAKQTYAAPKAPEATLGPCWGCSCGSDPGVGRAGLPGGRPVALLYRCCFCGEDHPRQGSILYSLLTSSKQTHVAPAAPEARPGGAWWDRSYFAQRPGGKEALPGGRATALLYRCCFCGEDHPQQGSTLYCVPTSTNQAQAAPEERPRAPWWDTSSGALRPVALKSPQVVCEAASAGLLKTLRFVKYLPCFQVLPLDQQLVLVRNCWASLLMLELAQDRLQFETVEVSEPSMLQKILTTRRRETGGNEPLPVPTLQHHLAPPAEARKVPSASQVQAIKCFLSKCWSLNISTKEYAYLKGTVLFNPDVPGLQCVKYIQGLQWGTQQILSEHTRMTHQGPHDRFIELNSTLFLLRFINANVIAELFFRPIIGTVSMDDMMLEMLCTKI
SF1 mutant ctr – nonselective inhibitor or artifact in SF-1 mutant DAX1 counter-screen | shares compounds with DAX1 inh-1 | HEK293 StAR-luciferase, SF-1 AF2 mutant, luminescence | inhibition, % at 6.8 µM | 2,400 tested, 78% active | AID 652136;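 active = inhibition above the mean of all tested compounds plus 3 SD, cut at about 3% in these data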;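 note: 0% = DAX-1 transfected cells with DMSO and 100% = cells without DAX-1 with DMSO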
* = called active by the depositor; . = no result given; ! = not confirmed by another sample. Shown are actives, neighbours in structure and some others; about 4.5% of the full set was active somewhere.

SMILES	DAX1 inh-1	hcDAF-12 act	ssDAF12 agonist	DAX1 inh-2	GAA850 FXN act	hgDAF-12 ag	DAX1 inh confirm	SF1 mutant ctr
O=C(NC1CC1)c1cc2cc3ccccc3nc2s1	4.9*	1	0	1	4	10	7.6*	4.6*
C=CCN1C[C@@H](COCc2ccccc2)Oc2cc(F)ccc2S1(=O)=O	-1	-3	-2	.	.	0	.	.
Cc1ccc(Nc2n[nH]c(=S)s2)cc1F	5.4*	1	0	2	-1	6	4.3*	2.9*
Cc1ccc(C(=O)CSc2nnc(N)s2)c(C)c1	7.8*	4	1.0*	1	5	13*	8.9*	5.4*
Cc1ccc(NC(=O)N2CCC(N(C)CCC(C)C)CC2)cc1F	-1	0	-1	.	.	1	.	.
Cc1ccc(NC(=O)N2CCCCCC2)cc1C	5.9*	3	0	2	4	5	8.1*	5.4*
Cn1cccc1/C=N/NC(=O)c1cccs1	5.5*	1	0	2	7	11*	5.7*	3.7*
O=C(NCC1(N2CCCCC2)CCCCC1)c1cccc(NS(=O)(=O)c2ccccc2)c1	6.9*	0	-1	0	4	0	8.3*	4.1*
CCc1ccc(C(=O)NNC(=O)Cn2c(=O)cnc3ccccc32)cc1	5.4*	-1	-1	-1	0	2	2	-1
CN(Cc1cn(CC2CCCCC2)nn1)S(=O)(=O)c1ccccc1Br	1	-3	-1	.	.	-1	.	.
O=C(Cc1cccs1)Nc1cccc([N+](=O)[O-])c1	0	0	-2	-1	4	1	.	.
COc1cccc(NC(=O)N2CCc3ccccc3C2)c1	6.1*	4	0	2	4	8	8.4*	7.1*
C/C(=N\NC(=O)c1csc(C)c1C)c1ccco1	1	2	0	1	4	7	.	.
C[C@H]1C2CC(OC(=O)Nc3cccc(C(F)(F)F)c3)C(C2)[C@H]2CCCCN21 (stereo partly specified)	0	0	-1	.	.	-2	.	.
O=C(Nc1ccccc1F)N1CCc2ccccc2C1	6.4*	3	0	2	3	7	6.8*	7.1*
COc1ccc(C2C(C(=O)Nc3ccc(F)cc3F)CCC(=O)N2c2ccc(OC)cc2)cc1 (stereo unspecified)	-1	-1	0	.	.	2	.	.
CC(=O)NC(CC(=O)N1CCN(C(C)=O)CC1)c1ccccc1 (stereo unspecified)	5.3*	0	-1	0	0	1	3	0
COc1ccc(/C=N/Nc2nncc3ccccc23)cc1	6.4*	11*	1.9*	-2	6	17*	14*	2
CCC(=O)C1CCCN(C(=O)CCc2nnc(-c3ccc(C(C)=O)s3)o2)C1 (stereo unspecified)	5.3*	6.0*	0	2	1	9	6.8*	4.8*
O=C(CSc1nnc(-c2ccccc2Cl)o1)Nc1ccccn1	6.1*	3	-1	-1	1	11*	17*	6.7*
CN(C)c1ccc(C(=O)NC2CCCCN(Cc3cccc(Cl)c3)C2=O)cc1 (stereo unspecified)	1	2	0	.	.	6	.	.
O=C(Nc1ccc2c(c1)OCO2)c1cccc(F)c1	1	1	0	2	5	10	.	.
O=C(c1ccc(Cl)cc1)N1CCc2c([nH]c3ccccc23)C1C(F)(F)F (stereo unspecified)	0	0	-1	-1	-1	-1	.	.
O=C(c1cc(-c2ccccc2O)on1)N1CCOCC1	1	0	-1	3	3	9	.	.
COc1ccc(C(=O)COC(=O)c2cccc(-n3cnnn3)c2)c(OC)c1	4.6*	4	-1	0	2	10	7.8*	4.4*
SMILES	DAX1 inh-1	hcDAF-12 act	ssDAF12 agonist	DAX1 inh-2	GAA850 FXN act	hgDAF-12 ag	DAX1 inh confirm	SF1 mutant ctr
O=C1C=C(c2ccccc2)C(=O)N1Nc1ccccc1	1	-2	-1	0	4	1	.	.
COC(=O)C1CN(C2CCCC2)CCS(=O)(=O)N1Cc1ccc(F)cc1 (stereo unspecified)	-1	-2	-2	.	.	3	.	.
CC[C@H](C)C(=O)O[C@H]1C[C@@H](C)C=C2C=C[C@H](C)[C@H](CC[C@@H]3C[C@@H](O)CC(=O)O3)[C@H]21	5.2*!	0	-1	0	1	1	2	0
O=C(N[C@H](C(=O)N1CCC[C@H]1C(=O)NCc1ccccc1)c1ccccc1)C1CCCC1	1	-1	-1	.	.	2	.	.
COC(=O)c1cc(NC(=O)c2ccccc2)c(=O)oc1C	0	-1	0	0	0	2	.	.
CCC(/C=C1\Sc2ccc(OC)cc2N1CCO)=C\c1sc2ccc(OC)cc2[n+]1CCO	-2	-4	-2	0	-1	1	.	.
O=C(Nc1nnc(C2CC2)s1)C1COc2ccccc2O1 (stereo unspecified)	5.7*	3	-1	2	3	12*	11*	5.5*
COCCNc1c(-c2cc3ccc(C)c(C)c3[nH]c2=O)nc2ccccn12	4.9*	3	-1	0	2	10	6.1*	3.3*
Nn1c(SCC(=O)Nc2ccc(OCc3ccccc3)cc2)nnc1-c1cc(-c2ccc(F)cc2)n[nH]1	-2	0	-1	.	.	2	.	.
N/C(=N\OC(=O)c1ccc(Cl)cc1)c1ccn[nH]1	15*	5	0	-1	3	10	13*	7.8*
C#CCN1CC(N(C)CCOC(=O)c2ccc(F)cc2)CS1(=O)=O (stereo unspecified)	0	0	-1	.	.	2	.	.
O=C(Nc1ccccn1)c1ccc(Cl)s1	5.2*	1	0	2	3	12*	7.0*	6.2*
C/C(=N\NC(=O)c1ccco1)c1ccc(NC(=O)C(F)(F)F)cc1	7.2*	5	-1	2	4	9	2	1
Cc1cccc(NC(=O)Nc2c(-c3ccc(C(F)(F)F)cc3)nc3ncccn23)c1	0	0	-1	.	.	2	.	.
O=C(Nc1cccc(O)c1)c1noc2c1CCc1ccccc1-2	7.0*	6.3*	0	-2	0	9	16*	6.3*
Cc1ccc(NC(=O)CCl)cc1S(=O)(=O)N1CCCCCC1	-2	-1	-1	0	-5	-11	.	.

Screens deposited in PubChem BioAssay by The Scripps Research Institute Molecular Screening Center.
